Assay outcomes as filed in PubChem.
PKA-R1A act – activates the PKA-R1A holoenzyme complex; P00514+P68181; PKA-R1A dissociation, Cy5-IP20 fluorescence polarization; scaled: DMSO 0%, 113 µM cGMP 100%; activation, % at 11.4 µM; actives 0.083% (n = 340,000); AID 504707;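 active = percent activation above the mean of all tested compounds plus 3 SD, cut at about 19% in these data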;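 note: higher means more PKAc released from R1A so a rise in polarization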
NR1D1 modulator – modulates human Rev-erb alpha binding to DNA. P20393. AID 1259318. activity, % at 10 µM. actives 0.79% (n = 370,000). Rev-erbα–FITC-DNA binding, fluorescence polarization, 90 min;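 active = activity above about 14%, limit read from the data; passing the limit was not always enough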
PG9 Ab binder – small molecules binding HIV-1 gp120 antibody PG9 | actives 0.43% (n = 360,000) | AID 624416 | inhibition, % at 6.7 µM | TR-FRET gp120-PG9 antibody binding; in the data active = inhibition above about 8.5%
PKA-R2B activ – activates the human PKA-R2B holoenzyme complex. P22694+P31323. actives 0.079% (n = 340,000). PKA-R2B holoenzyme dissociation, Cy5-IP20 fluorescence polarization; R2B truncated from residue 108, S112A mutant; 0% DMSO only, 100% 113 µM cGMP. activation, % at 11.4 µM. AID 504700;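 active = activation above a cutoff set at the mean over all compounds plus 3 SD, cut at about 18% in these data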;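 note: higher means more holoenzyme dissociation and a rise in polarization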
Target sequence (P31323 whole entry, looked up, other chains not shown, the tested form may be a part): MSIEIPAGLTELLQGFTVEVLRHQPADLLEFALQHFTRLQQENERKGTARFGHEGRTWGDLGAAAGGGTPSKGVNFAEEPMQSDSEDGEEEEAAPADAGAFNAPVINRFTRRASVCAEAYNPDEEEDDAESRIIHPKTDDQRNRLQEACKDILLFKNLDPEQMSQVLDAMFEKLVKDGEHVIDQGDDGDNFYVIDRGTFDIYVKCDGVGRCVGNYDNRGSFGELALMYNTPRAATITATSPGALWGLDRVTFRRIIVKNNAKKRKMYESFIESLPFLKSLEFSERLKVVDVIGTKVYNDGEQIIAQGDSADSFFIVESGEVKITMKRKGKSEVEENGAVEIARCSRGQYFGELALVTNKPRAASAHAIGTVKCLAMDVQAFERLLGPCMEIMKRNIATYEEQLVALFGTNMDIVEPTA
Rev-erbA confirm – confirmation of modulators of human Rev-erb alpha DNA binding. shares compounds with NR1D1 modulator. Rev-erb alpha FITC-DNA binding, fluorescence polarization, 90 min. activation, % at 25 µM. actives 61% (n = 3,000);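 active = activation at or above a set limit, or at least 3 SD above the negative control mean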
RORg DNA counter – RORgamma DNA-binding activity, dose-response counter-screen. IC50, µM. shares compounds with NR1D1 modulator. actives 8% (n = 910). purified RORgamma protein-FITC-DNA binding, fluorescence polarization;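 active = Compounds whose fitted half-maximal concentration for disrupting protein-DNA binding is below 10 micromolar; the record names Rev-erb in its text, so the target is in doubt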
A number is an active result; 0 = inactive; - = not tested or not shown; ! = not confirmed by another sample. Rows were chosen to be rich in hits. Some 1.2% of all compounds tested hit in one or more screens of this group.

SMILES | PKA-R1A act | NR1D1 modulator | PG9 Ab binder | PKA-R2B activ | Rev-erbA confirm | others
O=C(NCc1cc(C(F)(F)F)ccc1Cl)c1cccc2c1C(=O)c1ccc(Cl)cc1S2(=O)=O | - | 32 | 0 | - | 50 | RORg DNA counter=0
CCNc1ccc2noc3c2c1C(=O)c1ccccc1-3 | 0 | 49 | 0 | 0 | 57 | RORg DNA counter=0
Cc1ccc(Cc2c(-c3ccccc3)nc3c(C)cc(Br)cn23)cc1 | - | 0 | 0 | - | -
CCOC(=O)C(=CNc1nc2ccc(C(=O)OCC)cc2s1)C(=O)OCC | - | 35 | 0 | - | 19
COc1cc(C(=O)OCc2cc3ccccc3[nH]c2=O)cc(OC)c1OC | 0 | 45 | 0 | 0 | 30
CN(C)C=Nc1ncc2c3ccccc3n(Cc3ccccc3)c2c1C#N | 0 | 34 | 0 | 0 | 30
O=C(OCc1cn(Cc2ccc(Cl)cc2)nn1)N1CCCC1 | - | 0 | - | - | -
CCCCCCc1nc2nc(Cl)c(Cl)nc2[nH]1 | 0 | 22 | 0 | 0 | 0
O=C(N1CCOCC1)N1CC[C@H]2[C@H](CCCN2Cc2cc(F)cc(F)c2)C1 | - | 0 | - | - | -
NS(=O)(=O)c1ccc(CNC(=O)c2cc(-c3ccccn3)nc3ccc(Cl)cc23)cc1 | 0 | 23 | 0 | 0 | 19
CN(CCCOC(=O)c1cccs1)C1CN(Cc2cn(Cc3ccccc3Cl)nn2)S(=O)(=O)C1 (stereo not given) | - | 0 | - | - | -
COc1ccc(S[C@]2(C(=O)N(C)C)CC(=O)N(C(=O)C3CC3)[C@@H]2c2ccc(OC)cc2)cc1 | - | 0 | - | - | -
CCOC(=O)c1ccc2nc(NC(C)=O)sc2c1 | 0 | 0 | 0 | 0 | -
COC(=O)[C@]12C[C@H](CC(=O)NCc3cccc(C(F)(F)F)c3)C(=O)N(CCC3=CCCCC3)C1=C[C@H](C(C)C)O[C@@H]2C1CC1 | - | 0 | - | - | -
Cn1c(SCC2CCCCC2)nnc1-c1ccco1 | - | 0 | - | - | -
CCCCCCCCCCCCCCCC[n+]1ccccc1 | 0 | 25! | 0 | 0 | 0
CC(C)C[C@H](NC1(C(=O)NC2CCCCC2)CCOCC1)C(=O)NCC(c1ccccc1)c1ccccc1 | - | 0 | - | - | -
Cc1cc(OCC(=O)Nc2ccccn2)c2c(C)c(C)c(=O)oc2c1 | 0 | 33 | 0 | 0 | 0
Cc1cccc(NC(=O)C2CCN(S(=O)(=O)c3cccc4nsnc34)CC2)c1 | 0 | 0 | 0 | 0 | -
C/C(N)=C(/C#N)C(=O)CSc1nc2ccccc2c(=O)n1Cc1ccc(C)cc1 | 0 | 70 | 0 | 0 | 25
Cc1ccc(NC(=O)CSc2ncccn2)cc1F | 0 | 0 | 0 | 0 | -
CCC(=O)Nc1nnc(SCC(=O)c2ccc3c(c2)Cc2ccccc2-3)s1 | 0 | 44 | 0 | 0 | 17
COc1cccc(NC(=O)CSc2nc3ccccc3c3nc4ccccc4n23)c1 | 0 | 54 | 0 | 0 | 0
COC(=O)[C@H]1C[C@]2(C(C=C(C)C)S(=O)(=O)c3ccccc3)c3ccccc3N[C@H]2N1 (stereo not given in full) | - | 0 | - | - | -
Cc1cc(Br)c2nc(-c3ccccc3)c(Cc3cccc(Cl)c3)n2c1 | - | 27 | 0 | - | 15
SMILES | PKA-R1A act | NR1D1 modulator | PG9 Ab binder | PKA-R2B activ | Rev-erbA confirm | others
CN(CC(=O)Nc1cccc(F)c1)C(=O)CCc1nc2sc3c(c2c(=O)[nH]1)CCCC3 | 0 | 20 | 0 | 0 | 0
COc1ccc(CN(C)CC#Cc2ccccc2)c(OC)c1 | - | 0 | - | - | -
CCN(CC)c1ccc2cc(C(N)=O)c(=O)oc2c1 | 0 | 0 | 0 | 0 | -
O=C(COc1ccc(Br)cc1Br)NC(=S)Nc1cccc(CO)c1 | 0 | 0 | 0 | 0 | -
COC(=O)[C@]12C[C@H](CC(=O)NCc3cccc4ccccc34)C(=O)N(Cc3cccc4ccccc34)C1=C[C@H](C(C)(C)C)O[C@@H]2C | - | 0 | - | - | -
CCOc1ccc2oc(C(=O)Nc3nccs3)c(C)c2c1 | 0 | 0 | 0 | 0 | -
Cc1ccc2nc(-c3cccnc3SCC(=O)N3c4ccccc4CC3C)[nH]c2c1 (stereo not given) | 0 | 32.7 | 0 | 0 | 19.6
CCN(C(=O)COC(=O)c1cc(-c2cccs2)nc2ccccc12)C1CCS(=O)(=O)C1 (stereo not given) | 0 | 0 | 0 | 0 | -
CCCCCC(=O)N/N=C/c1cc(Br)c(O)c(OC)c1 | 0 | 0 | 0 | 0 | -
CN1C(=O)c2cc(NC(=O)Nc3ccccc3)ccc2OC[C@H]2O[C@@H](CC(=O)NCC(F)(F)F)CC[C@@H]21 | - | 0 | - | - | -
COc1ccc(CCNC(=O)c2ccc3c(c2)ncn3C2CCCCC2)cc1 | - | 0 | - | - | -
C=CCn1c(COc2ccc(Cl)cc2)nnc1SCC(=O)c1c(N)n(C)c(=O)n(C)c1=O | 0 | 24 | 0 | 0 | 0
CCCCN(C)S(=O)(=O)c1ccc(C(=O)N=c2sc3cc(NC(C)=O)ccc3n2C)cc1 | 0 | 42 | 0 | 0 | 0
CCOC(=O)[C@]12CCCCC/C=C\1N(CCc1ccc(Cl)cc1)C(=O)[C@H]2CC(=O)NCC1CCCCC1 | - | 0 | - | - | -
COc1cc(C(=O)N(Cc2ccco2)Cc2cc3ccccc3[nH]c2=O)cc(OC)c1OC | 0 | 0 | 0 | 0 | -
O=S(=O)(c1ccccc1)c1cnn2c(C(F)(F)F)cc(-c3ccc(F)cc3)nc12 | 0 | 24 | 0 | 0 | 0
COc1cccc(NC(=O)CSc2nc3ccccc3c(=O)n2Cc2cccs2)c1 | 0 | 0 | 0 | 0 | -
CN(C)CC(=O)N[C@@H]1C[C@@H]2O[C@@H](CO)CC[C@@H]2O[C@@H]1CCc1ccc(C#Cc2ccccc2)cc1 | - | 0 | - | - | -
N#Cc1cnc2cc(-c3ccccc3)nn2c1N | - | 27 | 0 | - | 32 | RORg DNA counter=0
CO[C@H]([C@H](C)/C=C/N(C)C=O)[C@@H](C)C(=O)CC[C@H](C)[C@H](O)[C@H](C)[C@H]1OC(=O)/C=C/C(C)=C/C[C@H](O)C[C@@H]2C=CC[C@@H](C[C@H](OC)[C@@H](CO)[C@@H](OC)C[C@@H](OC)[C@@H]1C)O2 | - | 0 | - | - | -
C=CCc1cccc(C2Nc3ccccc3C(=O)N2O)c1O (stereo not given) | 0 | 60 | 0 | 0 | 32 | RORg DNA counter=0
COc1ccc2c(C)cc(SCC(=O)Nc3ccc(Cl)cn3)nc2c1 | 0 | 55 | 0 | 0 | 0
CCN(CC)c1ccc2cc(NC(=O)CCC(=O)O)c(=O)oc2c1 | 0 | 0 | 0 | 0 | -
O=C(N/N=C/c1ccncc1)c1cccs1 | 0 | - | - | 0 | -
Cc1cccc(C(=O)Nc2ccc(N3CCN(c4ccc(C(F)(F)F)cn4)CC3)nc2)c1 | 0 | 65 | 0 | 0 | 0
SMILES | PKA-R1A act | NR1D1 modulator | PG9 Ab binder | PKA-R2B activ | Rev-erbA confirm | others
Cc1ccsc1C(=O)NNC(=O)c1cccc(S(=O)(=O)N2CCCC2)c1 | 0 | 18 | 0 | 0 | 0
COC(=O)/C(C#N)=C/c1c(N2CCN(c3ccc(OC)cc3)CC2)nc2c(C)cccn2c1=O | 0 | 33 | 0 | 0 | 0
CCOc1ccc2nc(SCC(=O)Nc3ccc(S(=O)(=O)N4CCCC4)cc3)c(C)cc2c1 | 0 | 25 | 0 | 0 | 0
Cc1ccc(OCc2nnc(SCC(=O)Nc3cccc4ccccc34)n2Cc2ccco2)cc1 | - | 0 | - | - | -
CC(C)CN1C(=O)C[C@]2(C(=O)N(C)c3ccc(NC(=O)C(F)(F)F)cc32)C1c1ccccc1 (stereo not given in full) | - | 0 | - | - | -
COc1cccc(-c2nn3c(-c4cccc(C)c4)nnc3s2)c1 | 0 | 0 | 0 | 0 | -
